In PubChem BioAssay (Tox21):
Inconclusive results are not listed. Entries that show only a call come without a potency. The source made the active and inactive calls. Unless noted, calls follow the shape of the dose curve; as a rule, active = well fitted curve in the direction sought with a large enough effect in the repeat runs; inconclusive = weak or mixed curves; inactive = no such curve, though single readings can be large; an effect the other way counts as inactive or inconclusive.

Key:
[1] = qHTS assay to identify small molecule antagonists of the thyroid receptor (TR) signaling pathway (AID 743065); also: series mostly up to about 70 µM; nearly all actives have a fitted effect of over 55% in size
Summary of the method: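 GH3.TRE-Luc rat pituitary cells (two TREs driving luciferase) were dosed with compound, then stimulated with 1 nM T3 (final) for 23.5 h at 37 C. ONE-Glo luminescence was the read-out, with CellTiter-Fluor fluorescence as the cytotoxicity counter-screen.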

[2] = tested on: thyroid hormone receptor (rat, GH3 cells); test: qHTS assay to identify small molecule agonists of the thyroid receptor (TR) signaling pathway (AID 743066; calls by dose curve)
[3] = qHTS assay to identify small molecule antagonists of the estrogen receptor alpha (ER-alpha) signaling pathway - cell viability counter screen (AID 743074; calls by dose curve;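 also: HEK293 cells carrying ER-alpha-UAS-bla reporter stimulated with 17beta-estradiol; nearly all actives have a fitted effect of over 45% in size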)
[4] = qHTS assay to identify small molecule antagonists of the estrogen receptor alpha (ER-alpha) signaling pathway using the BG1 cell line - cell viability counter screen (AID 743081);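 also: compound given together with 17beta-estradiol as the ER stimulus; series mostly up to about 70 µM; nearly all actives have a fitted effect of over 45% in size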
Aromatase (Homo sapiens) = Aromatase (Homo sapiens) (UniProt P11511); test: qHTS assay to identify aromatase inhibitors (AID 743083); also: series mostly up to about 70 µM; nearly all actives have a fitted effect of over 55% in size
Aromatase (Homo sapiens), sequence (P11511 whole entry, looked up): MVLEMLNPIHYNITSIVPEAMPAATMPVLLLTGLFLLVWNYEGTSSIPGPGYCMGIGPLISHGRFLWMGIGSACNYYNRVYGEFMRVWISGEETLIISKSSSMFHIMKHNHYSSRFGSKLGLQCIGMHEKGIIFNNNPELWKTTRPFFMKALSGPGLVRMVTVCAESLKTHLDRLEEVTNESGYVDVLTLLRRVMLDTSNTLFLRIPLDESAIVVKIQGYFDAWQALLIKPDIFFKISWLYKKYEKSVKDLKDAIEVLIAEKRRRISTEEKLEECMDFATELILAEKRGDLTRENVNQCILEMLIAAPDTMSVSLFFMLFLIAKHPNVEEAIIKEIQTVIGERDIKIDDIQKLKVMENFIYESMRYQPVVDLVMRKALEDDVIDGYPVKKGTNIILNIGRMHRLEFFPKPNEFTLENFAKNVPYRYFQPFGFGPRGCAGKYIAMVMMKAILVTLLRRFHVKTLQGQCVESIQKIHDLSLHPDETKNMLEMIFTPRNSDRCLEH

[5] = qHTS assay to identify aromatase inhibitors - cell viability counter screen (AID 743084);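 also: cells stimulated with testosterone during compound exposure; nearly all actives have a fitted effect of over 55% in size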
[6] = molecular target: Aryl hydrocarbon receptor (Homo sapiens) (UniProt P35869); test: qHTS assay to identify small molecule that activate the aryl hydrocarbon receptor (AhR) signaling pathway (AID 743085); also: nearly all actives have a fitted effect of over 15% in size; also: potency is read from the fitted curve at half-maximal effect;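 as to activation: HG2L7.5c1 human HepG2 liver cells with stably integrated DRE-driven firefly reporter; series mostly up to about 70 µM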
Aryl hydrocarbon receptor (Homo sapiens), sequence (P35869 whole entry, looked up): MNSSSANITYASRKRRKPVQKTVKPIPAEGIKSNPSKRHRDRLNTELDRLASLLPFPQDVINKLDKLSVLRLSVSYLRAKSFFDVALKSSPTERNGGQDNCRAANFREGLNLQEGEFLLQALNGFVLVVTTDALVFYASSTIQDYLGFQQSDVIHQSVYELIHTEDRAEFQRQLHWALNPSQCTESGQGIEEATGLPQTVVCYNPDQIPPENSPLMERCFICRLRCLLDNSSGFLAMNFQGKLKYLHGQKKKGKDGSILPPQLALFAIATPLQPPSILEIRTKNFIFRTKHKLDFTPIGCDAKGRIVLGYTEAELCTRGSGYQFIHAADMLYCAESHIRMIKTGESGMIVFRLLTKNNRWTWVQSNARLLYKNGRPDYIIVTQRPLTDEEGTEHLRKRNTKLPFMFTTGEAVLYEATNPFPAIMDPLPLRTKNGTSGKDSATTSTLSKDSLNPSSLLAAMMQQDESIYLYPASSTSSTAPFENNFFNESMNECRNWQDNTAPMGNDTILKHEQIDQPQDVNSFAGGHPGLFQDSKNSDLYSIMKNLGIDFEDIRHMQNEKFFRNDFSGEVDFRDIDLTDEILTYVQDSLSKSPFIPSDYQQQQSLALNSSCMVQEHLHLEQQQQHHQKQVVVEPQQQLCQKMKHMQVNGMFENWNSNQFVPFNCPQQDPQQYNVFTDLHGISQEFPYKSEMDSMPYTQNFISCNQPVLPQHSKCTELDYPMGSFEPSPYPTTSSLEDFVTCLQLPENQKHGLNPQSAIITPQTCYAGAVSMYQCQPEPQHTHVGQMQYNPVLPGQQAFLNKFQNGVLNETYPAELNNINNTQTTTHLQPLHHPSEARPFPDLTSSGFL
Summary of the method: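 HepG2 cells (HG2L7.5c1) stably carrying a firefly luciferase reporter driven by 20 dioxin responsive elements were exposed to compound for 24 h at 37C after a 5 h settling period; luminescence rise (ONE-Glo) indicated activation.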

[7] = qHTS assay to identify small molecule that activate the aryl hydrocarbon receptor (AhR) signaling pathway - cell viability counter screen (AID 743086);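 also: HepG2 liver cells carrying the AhR DRE luciferase reporter; series mostly up to about 70 µM; nearly all actives have a fitted effect of over 45% in size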
Summary of the method: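 HepG2-AhR-luc (HG2L7.5c1) cells, 4000/well, treated 24 h at 37 C with compound; viability measured as CellTiter-Fluor fluorescence after 30 min in the same wells as the luciferase read.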

[8] = molecular target: Peroxisome proliferator-activated receptor gamma (Homo sapiens) (UniProt P37231); test: qHTS assay to identify small molecule agonists of the peroxisome proliferator-activated receptor gamma (PPARg) signaling pathway (AID 743094; active = well fitted activation curve with a large enough effect in the signal ratio in the repeat runs, not every such curve was filed as active; the % refers to the signal ratio)
Peroxisome proliferator-activated receptor gamma (Homo sapiens), sequence (P37231 whole entry, looked up): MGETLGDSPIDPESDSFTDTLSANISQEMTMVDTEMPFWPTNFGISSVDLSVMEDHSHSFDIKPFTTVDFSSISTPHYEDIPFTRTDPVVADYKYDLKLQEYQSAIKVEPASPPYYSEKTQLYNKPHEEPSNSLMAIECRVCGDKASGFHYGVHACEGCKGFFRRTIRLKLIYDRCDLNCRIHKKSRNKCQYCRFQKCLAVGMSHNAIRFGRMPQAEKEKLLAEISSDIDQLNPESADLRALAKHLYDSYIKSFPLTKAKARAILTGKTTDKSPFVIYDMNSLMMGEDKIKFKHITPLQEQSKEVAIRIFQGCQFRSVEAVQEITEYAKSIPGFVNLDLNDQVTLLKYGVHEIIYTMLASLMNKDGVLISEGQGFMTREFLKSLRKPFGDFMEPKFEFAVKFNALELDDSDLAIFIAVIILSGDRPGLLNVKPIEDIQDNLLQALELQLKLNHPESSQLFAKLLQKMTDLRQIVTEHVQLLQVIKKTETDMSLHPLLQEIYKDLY
Summary of the method: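 Fluorescence-based beta-lactamase readout in HEK293H PPARg UAS-bla cells after 17 h compound exposure (37C) and 1 h B/G FRET substrate incubation at room temperature.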

[9] = molecular target: Peroxisome proliferator-activated receptor gamma (Homo sapiens) (UniProt P37231); test: qHTS assay to identify small molecule antagonists of the peroxisome proliferator-activated receptor gamma (PPARg) signaling pathway (AID 743191; calls by dose curve; also: series mostly up to about 63 µM; nearly all actives have a fitted effect of over 30% in size)
Summary of the method: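 GeneBLAzer PPARg UAS-bla HEK293H cells, 5 h post-plating, exposed to compounds 17 h at 37C. LiveBLAzer B/G FRET substrate added for 1 h at room temperature; beta-lactamase reporter read by fluorescence intensity.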

[10] = qHTS assay to identify small molecule antagonists of the peroxisome proliferator-activated receptor gamma (PPARg) signaling pathway - cell viability counter screen (AID 743194); also: nearly all actives have a fitted effect of over 55% in size
Summary of the method: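 Cytotoxicity counter screen in PPARg-bla HEK293H cells, same wells as reporter assay. Compounds plus 50 nM rosiglitazone (final) for 17 h at 37 C, then viability read by CellTiter-Glo luminescence.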

[11] = qHTS assay for small molecule activators of the heat shock response signaling pathway - cell viability counter screen (AID 743209); also: nearly all actives have a fitted effect of over 50% in size
Summary of the method: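 To flag cytotoxic compounds, HSE-bla HeLa cells plated at 1500 cells/well were dosed for 5 h at 37 C, followed by the reporter FRET read and then CellTiter-Glo, with luminescence recorded 30 min after reagent addition.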

[12] = qHTS assay for small molecule activators of the heat shock response signaling pathway (AID 743210; active = well fitted activation curve with a large enough effect in the signal ratio in the repeat runs, with a control signal flat, not every such curve was filed as active; the % refers to the signal ratio;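 also: HeLa cells with beta-lactamase reporter driven by heat shock elements; series mostly up to about 63 µM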)
Summary of the method: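 Beta-lactamase reporter read-out: FRET substrate fluorescence after 2.5 h at RT, following 5 h compound treatment at 37 C of HeLa cells carrying HSE-driven bla reporter; quantitative HTS format.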

[13] = qHTS assay to identify small molecule agonists of the peroxisome proliferator-activated receptor delta (PPARd) signaling pathway - cell viability counter screen (AID 743211); also: nearly all actives have a fitted effect of over 55% in size
Summary of the method: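 PPARd-bla HEK293H cells (UAS-beta-lactamase reporter) were treated with compounds for 17 h at 37 C. Viability was then read in the same wells by CellTiter-Glo luminescence after 30 min at room temperature.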

[14] = qHTS assay for small molecule agonists of the antioxidant response element (ARE) signaling pathway (AID 743202; active = well fitted activation curve with a large enough effect in the signal ratio in the repeat runs, not every such curve was filed as active; the % refers to the signal ratio)
Summary of the method: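 HepG2 ARE-bla reporter line, 2,000 cells/well; 5 h preincubation 37 C/5% CO2; compound (DMSO) 16 h 37 C; B/G FRET substrate 2 h RT; fluorescence intensity.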

[15] = qHTS assay for small molecule agonists of the antioxidant response element (ARE) signaling pathway - cell viability counter screen (AID 743203; calls by dose curve; also: nearly all actives have a fitted effect of over 55% in size)
Summary of the method: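 Parallel cytotoxicity read-out for the ARE-bla screen: HepG2 reporter cells, 16 hrs with compounds, then CellTiter-Glo luminescence.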

[16] = molecular target: Estrogen receptor (Homo sapiens) (UniProt P03372); test: qHTS assay to identify small molecule antagonists of the estrogen receptor alpha (ER-alpha) signaling pathway (AID 743069; active = well fitted curve in the direction sought with a large enough effect in the signal ratio in the repeat runs, not every such curve was filed as active; the % refers to the signal ratio)
Estrogen receptor (Homo sapiens), sequence (P03372 whole entry, looked up): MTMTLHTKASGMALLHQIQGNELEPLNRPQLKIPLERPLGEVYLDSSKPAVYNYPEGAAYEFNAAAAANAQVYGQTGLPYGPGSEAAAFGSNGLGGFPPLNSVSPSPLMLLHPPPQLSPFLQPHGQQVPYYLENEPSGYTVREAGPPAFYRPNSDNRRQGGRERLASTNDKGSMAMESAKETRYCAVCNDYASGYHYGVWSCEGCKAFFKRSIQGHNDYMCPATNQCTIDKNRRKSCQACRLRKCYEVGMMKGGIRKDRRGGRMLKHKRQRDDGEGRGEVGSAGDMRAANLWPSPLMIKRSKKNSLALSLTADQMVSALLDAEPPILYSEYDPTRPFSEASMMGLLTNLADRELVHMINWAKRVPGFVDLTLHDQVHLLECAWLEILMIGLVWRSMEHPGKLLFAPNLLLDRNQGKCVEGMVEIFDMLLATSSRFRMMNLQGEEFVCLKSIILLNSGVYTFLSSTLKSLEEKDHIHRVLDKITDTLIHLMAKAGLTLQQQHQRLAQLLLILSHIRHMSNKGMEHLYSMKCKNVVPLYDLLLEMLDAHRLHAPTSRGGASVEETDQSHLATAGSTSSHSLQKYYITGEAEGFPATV
Summary of the method: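 Beta-lactamase FRET fluorescence is read after 2 hr at room temperature with LiveBLAzer B/G substrate. Before that, ER-alpha-bla HEK293 cells sit 4 hr after plating, then receive compound plus 17beta-estradiol and incubate 18 hr at 37C.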

[17] = molecular target: Estrogen receptor (Homo sapiens) (UniProt P03372); test: qHTS assay to identify small molecule agonists of the estrogen receptor alpha (ER-alpha) signaling pathway (AID 743075; calls by dose curve;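 also: HEK293 GripTite cells with ER-alpha and UAS-driven beta-lactamase reporter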)

| Structure (SMILES) | Potency [1] | outcome [2] | Potency [3] | outcome [4] | outcome (Aromatase (Homo sapiens)) | Potency [5] | Potency [6] | Potency [7] | Potency [8] | Potency [9] | outcome [10] | outcome [11] | outcome [12] | outcome [13] | Potency [14] | outcome [15] | Potency [16] | Potency [17] |
| --- | --- | --- | --- | --- | --- | --- | --- | --- | --- | --- | --- | --- | --- | --- | --- | --- | --- | --- |
| CCCCCCC#CC(=O)OC | inactive | inactive | inactive | inactive | inactive | inactive | inactive | inactive | inactive | inactive | inactive | inactive | inactive | inactive |  |  |  |  |
| NS(=O)(=O)Cc1noc2ccccc12 | inactive | inactive | inactive | inactive | inactive | inactive | inactive | inactive | inactive | inactive | inactive | inactive | inactive | inactive | inactive | inactive |  |  |
| CC[N+](C)(CC)CCOC(=O)C1c2ccccc2Oc2ccccc21 | inactive | inactive | inactive | inactive | inactive | inactive | inactive | inactive | inactive | inactive | inactive | inactive |  | inactive | inactive | inactive |  |  |
| CNCCO | inactive | inactive | inactive | inactive | inactive | inactive | inactive | inactive | inactive | inactive | inactive | inactive | inactive | inactive |  | inactive |  |  |
| [Ca+2] | inactive | inactive | inactive | inactive | inactive | inactive |  | inactive | inactive | inactive | inactive |  | inactive | inactive |  | inactive |  |  |
| CCCCCCCCCCCCSC | inactive | inactive | inactive | inactive | inactive | inactive | inactive | inactive | inactive | inactive | inactive |  | inactive | inactive |  |  |  |  |
| CCCCOCCOC(=O)CCCCCCCCC(=O)OCCOCCCC | inactive | inactive | inactive | inactive | inactive | inactive |  | inactive | inactive | inactive | inactive | inactive | inactive | inactive |  | inactive |  |  |
| c1ccc2sc(SN3CCOCC3)nc2c1 | inactive | inactive | inactive | inactive | inactive | inactive | 23.7 µM (active) | inactive |  | inactive | inactive | inactive | inactive | inactive | inactive | inactive |  |  |
| Nc1ccncc1N | inactive | inactive | inactive | inactive | inactive | inactive | 2.66 µM (active) | inactive | inactive | inactive | inactive |  | inactive | inactive | inactive | inactive |  |  |
| O=C(c1ccccc1)C1(O)CCCCC1 | inactive | inactive | inactive | inactive | inactive | inactive |  | inactive | inactive | inactive | inactive | inactive | inactive | inactive |  |  |  |  |
| CCOc1ccccc1OCC | inactive | inactive | inactive | inactive | inactive | inactive |  | inactive | inactive | inactive | inactive |  | inactive | inactive | inactive | inactive |  |  |
| CCCc1ncc(C[n+]2ccccc2C)c(N)n1 | inactive | inactive | inactive | inactive | inactive | inactive |  | inactive | inactive | inactive | inactive | inactive | inactive | inactive |  | inactive |  |  |
| O=C1c2ccccc2C(=O)c2cc(O)ccc21 | inactive | inactive | inactive |  | inactive |  |  | inactive | inactive | inactive | inactive | inactive | inactive | inactive |  | inactive |  |  |
| C[N+]12CCC(CC1)C(OC(=O)C(O)(c1ccccc1)c1ccccc1)C2 (configuration not stated) | inactive | inactive | inactive | inactive |  | inactive |  | inactive | inactive | inactive | inactive |  |  |  |  | inactive |  |  |
| C[C@@H]1CCC[C@H](C)N1 | inactive | inactive |  | inactive | inactive | inactive | inactive | inactive | inactive | inactive | inactive | inactive | inactive | inactive | inactive | inactive |  |  |
| CC(C(=O)O)c1cccc(Oc2ccccc2)c1 (configuration not stated) |  | inactive | inactive | inactive | inactive |  | inactive | inactive |  |  | inactive | inactive |  | inactive |  | inactive |  |  |
| CO/N=C(\C(=O)N[C@@H]1C(=O)N2C(C(=O)O)=C(CSc3nc(=O)c(O)nn3C)CS[C@H]12)c1csc(N)n1 |  | inactive | inactive | inactive | inactive | inactive | inactive | inactive | inactive | inactive | inactive |  |  | inactive | inactive | inactive | inactive | inactive |
| C1CCC2=NCCCN2CC1 | inactive | inactive | inactive | inactive | inactive | inactive |  | inactive |  |  | inactive | inactive | inactive |  |  | inactive |  |  |
| Clc1cc(Cl)c(Cl)nc1Cl | inactive | inactive |  | inactive | inactive |  |  | inactive | inactive | inactive | inactive | inactive | inactive | inactive | inactive | inactive |  |  |
